# BaF3 tox: counter-screen for JAK2V617F inhibitors: parental Ba/F3 viability inhibitors | CellTiter-Glo ATP luminescence | inhibition, % at 5.6 µM | 220,000 compounds, 1.1% hits | AID 1486;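 active means inhibition above a per-campaign cutoff, the mean inhibition of all tested compounds plus 3 SD, cut at about 27% in these data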
# KLF5 inhibitor: kruppel-like factor 5 inhibition | DLD-1 KLF5 promoter-luciferase reporter, luminescence | inhibition, % at 5 µM | 290,000 compounds, 0.23% hits;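 active means inhibition above a per-plate limit of that plate's mean compound inhibition plus 3 SD, cut at about 60% in these data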;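 further: higher means less KLF5 promoter-driven luciferase light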
# Ba/F3 V617F tox: lowers viability of Ba/F3 cells expressing EpoR and JAK2V617F; ATP luminescence; 220,000 compounds, 1.1% hits; inhibition, % at 5.6 µM;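 active means inhibition above the campaign mean plus 3 SD over all tested compounds, cut at about 24% in these data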;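 further: cytokine-independent growth of Ba/F3 cells driven by EpoR plus mutant JAK2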
# IEC-6 tox: counter-screen for KLF5 inhibitors: cytotoxicity in IEC-6 cells. IEC-6 cytotoxicity, luminescence viability. inhibition, % at 5 µM. 290,000 compounds, 0.78% hits
# APP 5UTR inh: APP translation inhibition; SH-SY5Y APP 5'UTR-luciferase reporter, luminescence; inhibition, % at 2 µM; 190,000 compounds, 0.82% hits;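 active means inhibition above a set limit, derived from the sample mean plus 3 SD, cut at about 45% in these data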
# IEC-6 tox confirm: IEC-6 cytotoxicity, confirmation assay; shares compounds with IEC-6 tox; IEC-6 rat intestinal epithelial viability, luminescence; inhibition, % at 5 µM; 1,900 compounds, 63% hits
# Numbers stand for hits; – = inactive; · = no result given. Rows were chosen to be rich in hits. Some 1.8% of all compounds tested hit in one or more screens of this group. Unless noted, no stated cut-off is given here; in the data, active means inhibition above about 22%; inactive means the rest.
SMILES,BaF3 tox,KLF5 inhibitor,Ba/F3 V617F tox,IEC-6 tox,APP 5UTR inh,IEC-6 tox confirm
NNC(=O)c1[nH]c(-c2ccccc2)cc1-c1ccccc1,·,–,·,28,·,–
COc1cc(OC)cc(-c2oc3cccnc3c2C#CCCO)c1,·,–,·,25,·,–
Cc1ccc(C(C)C)c(OCc2ccc(C(=O)N/N=C/c3cccc(O)c3O)cc2)c1,90,–,97,41,80,78
C/C(=N\NC(=O)C1CCCN(S(=O)(=O)c2ccccc2)C1)c1ccncc1 (stereo unspecified),–,–,–,–,–,·
COc1ccc(Cl)cc1NC(=O)C1Cc2cc(S(=O)(=O)N3CCCC3)ccc2N1C(C)=O (stereo unspecified),·,–,·,–,·,·
CC(=O)CSc1ccc(-c2nc3ccccc3[nH]2)cn1,·,–,·,–,·,·
CCc1cc2c(=O)n(Cc3ccco3)c(SCC(=O)NCC3CCCO3)nc2s1 (stereo unspecified),·,–,·,–,·,·
O=C(CSc1cccc[n+]1[O-])c1cccs1,–,–,–,–,–,·
CCC1=Nc2cc(C(=O)NCC3CCCO3)ccc2Sc2ccc(Cl)cc21 (stereo unspecified),–,–,–,35,·,38
COc1ccc(N(CC(=O)N/N=C/c2ccccc2F)S(=O)(=O)c2ccccc2)cc1,·,–,·,–,·,·
COc1cccc(C2=NOC(C(=O)NCc3ccc(F)cc3)C2)c1 (stereo unspecified),–,–,–,–,–,·
Oc1[nH]c2ccc(Br)cc2c1N=NC(=S)Nc1ccc(F)cc1,–,–,–,22,·,–
